Test results as given in PubChem BioAssay AID1508622 (National Center for Advancing Translational Sciences (NCATS), 2021).
Activity calls are given as the source filed them. Calls follow the shape of the dose curve; as a rule, active = well fitted activation curve with a large enough effect; inconclusive = small, poorly fitted or top-dose-only effect; inactive = no such curve, though single readings can be large or run the other way.

assay: Confirmatory qHTS for Identification of Small Molecule Activators of Huntingtin-Antisense Promoter Activity; conditions: HEK293 HTT-AS promoter firefly luciferase reporter, 24 h; series mostly up to 57.5 µM; activity change, positive = activation: at the top concentration
Procedure, shortened: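 HEK293 luciferase reporter cells, 2,500/well, cultured 24 h, then exposed to compounds at up to 57.5 uM final for 24 h at 37C. Firefly luciferase luminescence read; normalized to vehicle (0%) and zero RLU (-100%).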

Activity change, positive = activation, inactive:
CN[C@H]1[C@@H](O)[C@@H]2O[C@@H]3O[C@H](C)CC(=O)[C@]3(O)O[C@@H]2[C@@H](NC)[C@H]1O -0.802%, Cc1cccc(Cn2c(SCc3ccc(C(=O)N4CCC(C)CC4)cc3)nc3ccncc32)c1 -34.5%, CCS(=O)(=O)c1ccc(C(=O)N2CCN(c3nc4c(OC)ccc(C)c4s3)CC2)cc1 -43%, Fc1cc(Br)ccc1Nc1c2c(nc3nc(-c4cccs4)nn13)CCCC2 -49.7%, CC1Cc2cc(S(=O)(=O)N(Cc3ccccc3)C(C)C)ccc2N1C(=O)C1CCC1 (stereo not given) -68.9%, Cc1cccc(-n2nc(C)c(C(=O)Nc3cc(C)ccc3C)c2-n2cccc2)c1 -22.1%, Cc1ccc(-c2ncn(-c3ccc(Nc4nccc(-c5cccc(N6CCOCC6)c5)n4)cc3)n2)cn1 -91.3% [at 115 µM], Cc1nnc(N2CCN(c3cccc(C(F)(F)F)c3)CC2)c2c1nnn2Cc1ccccc1 -69%, CN(C)C(=O)COC(=O)Cc1ccc(OC(=O)c2ccc(N=C(N)N)cc2)cc1 -9.99%, COc1ccc(-c2noc(CSc3nc4ccccc4[nH]3)n2)cc1OC -47.7%, CCc1ccc(C2CC(=O)Nc3c2c(C)nn3-c2nc(C)cc(C)n2)cc1 (stereo not given) -13%, CCCc1cc(N2CCN(c3ccc(OC)cc3)CC2)n2cnnc2n1 -93.9%, Cc1oc(-c2ccc(C(=O)NCc3ccc(Cl)cc3)cc2)nc1CS(=O)(=O)c1ccccc1 -20%, Cc1cc(N2CCC(C)CC2)nc2ccc(NC(=O)CCC(=O)N3CCN(c4cccc(C(F)(F)F)c4)CC3)cc12 -18.5%, COc1ccc2sc(N(Cc3cccnc3)C(=O)c3ccc4c(c3)OCCO4)nc2c1 -35.9%
